Source: PubChem BioAssay AID1851 (National Center for Advancing Translational Sciences (NCATS), 2009)
Out of some 16,000 compounds screened, about 5,800 (36%) were called active. About 23% were inconclusive and are not listed. This is one part of the list. Values without a mark were called inactive. Calls come from the whole dose curve; as a rule, active = well fitted curve in the direction sought with a large enough effect; inconclusive = small, poorly fitted or top-dose-only effect, or effect the other way; inactive = no such curve, though single readings can be large or run the other way.

Target: Cytochrome P450 2C19 (Homo sapiens) (UniProt P33261)
Sequence (P33261 whole entry, looked up): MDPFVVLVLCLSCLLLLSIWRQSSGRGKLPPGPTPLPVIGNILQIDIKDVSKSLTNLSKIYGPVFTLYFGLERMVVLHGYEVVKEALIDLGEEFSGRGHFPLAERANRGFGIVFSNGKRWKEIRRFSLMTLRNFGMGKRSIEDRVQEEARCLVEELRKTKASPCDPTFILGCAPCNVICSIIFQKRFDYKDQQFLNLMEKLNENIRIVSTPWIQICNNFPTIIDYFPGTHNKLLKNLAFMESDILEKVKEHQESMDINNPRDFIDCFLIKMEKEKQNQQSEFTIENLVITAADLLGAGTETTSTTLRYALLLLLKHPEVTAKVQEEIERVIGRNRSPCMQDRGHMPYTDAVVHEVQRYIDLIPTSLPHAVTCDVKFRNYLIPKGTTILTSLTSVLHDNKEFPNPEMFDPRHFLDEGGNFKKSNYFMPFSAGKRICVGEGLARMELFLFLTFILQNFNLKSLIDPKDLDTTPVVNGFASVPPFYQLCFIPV
Assay: Cytochrome panel assay with activity outcomes
Conditions: recombinant CYP, pro-luciferin dealkylation, luminescence, p450-cyp2c19; series mostly up to 57.1 µM; activity, negative = inhibition: at the top concentration
% is set by controls: 0 for no effect and ±100 for the full control effect.

Compound	AC50	activity, negative = inhibition
O=C(NNC(=S)Nc1ccccc1)C1CC1	–	-32.8%
O=C(O)/C=C(/C(=O)O)[C@]12CCN3CC4=CCO[C@@H]5CC(=O)N[C@@H]1[C@H]5[C@H]4C[C@H]32	–	-10% [at 11.4 µM]
Cc1ccc(-n2ccc(=O)c(-c3ccnc(SCc4cccc(Cl)c4)n3)n2)cc1	3.55 µM (active)	–
Cc1cc(C)nc(SCc2nnc(SCC(N)=O)n2Cc2ccco2)n1	–	-67.7%
CCOc1cc2[nH]c(=O)n(CCC(=O)NCc3ccc(OC)cc3)c(=O)c2cc1OCC	–	-16.3%
N=C1C(c2nc(-c3ccc(F)cc3)cs2)=C(O)CN1CCCN1CCOCC1	25.1 µM (active)	–
CC1CCC(C(C)C)C(OCC(O)CN2CCN(Cc3ccccc3)CC2)C1 (stereo unspecified)	3.55 µM (active)	–
O=C1CSC(c2ccccn2)N1c1ccc(Cl)c(Cl)c1 (stereo unspecified)	3.55 µM (active)	–
COC(=O)[C@@]1(Cc2ccc(OC)cc2)[C@H]2c3cc(C(=O)N4CCCC4)n(CCCNc4ncc(C(F)(F)F)cc4Cl)c3C[C@H]2CN1C(=O)c1ccccc1	3.16 µM (active)	–
COc1ccc(CNc2ncncc2-c2ccccc2C(F)(F)F)c(OC)c1	1.58 µM (active)	–
CN(C)S(=O)(=O)c1ccc(C(=O)Nc2ccc(CN3CCCC3)cc2)cc1	–	-17.7%
O=C(CSc1nnnn1C1CCCC1)Nc1ccc(F)cc1	2 µM (active)	–
Cc1ncc([N+](=O)[O-])n1CC(=O)NCc1ccccc1	–	-0.585%
O=C(c1ccc(C(F)(F)F)cc1)c1c[nH]c(C(=O)NCCCn2ccnc2)c1	0.631 µM (active)	–
Clc1ccccc1-c1cncnc1NCc1cccs1	1.58 µM (active)	–
COC(=O)N1CCC[C@@]2(CCN(C(=O)Nc3ccccc3)C2)C1	–	-23.2%
O=C(O)c1cccc(OCCO)c1	–	13.7% [at 11.4 µM]
COc1ccc(O[C@H]2C=C[C@@H](c3ccccc3)O[C@@H]2CON=C(C)C)cc1	–	-28.2% [at 11.4 µM]
COc1ccc(COC(=O)N/N=C2/C[C@@H](O)[C@@H](O)[C@@H]3[C@@H]4C(=O)N(C(C)(C)C)C(=O)[C@H]4CC[C@H]23)cc1	–	9.85% [at 11.4 µM]
Cc1oc(-c2cccc(Cl)c2)[n+]([O-])c1C	–	-28.5%
COc1cc(/C=C(/C#N)c2nc3ccccc3[nH]2)ccc1OCC(=O)Nc1ccccc1C	4.47 µM (active)	–
OCCCSCCO	–	18.7% [at 11.4 µM]
CC(C)Oc1cccc(-n2c(CCc3c[nH]c4ccc(Br)cc34)nc3ccccc3c2=O)c1	–	9.45%

Compound	AC50	activity, negative = inhibition
COc1ccc(-c2nc(N)c3ncn([C@H]4O[C@@H](CO)[C@@H](O)[C@@H]4O)c3n2)cc1	–	31.6% [at 11.4 µM]
COc1ccc2c(c1)Cc1sc(NC(=O)c3ccco3)nc1-2	14.1 µM (active)	–
O=C(O)c1ccc(Sc2nnnn2-c2ccccc2)c([N+](=O)[O-])c1	–	-3.77%
COc1ccc2[nH]cc(CCNc3ncnc4ccc(-c5ccccc5OC)cc34)c2c1	2 µM (active)	–
CC(=O)Nc1ccc(C2=NN(CC#N)C(=O)SC2)cc1	–	-35.8%
Cc1cc2c(cc1C)-c1nnc(-c3ccc4ccccc4n3)n1C(C)(C)C2	–	-15.6%
O=C1CCCC=C1[C@@H](O)CCOC(c1ccccc1)(c1ccccc1)c1ccccc1	0.251 µM (active)	–
CN(C)c1ccc(-c2cc(-n3ccnc3)ncn2)cc1	7.94 µM (active)	–
Cc1cc(N2CCN(C)CC2)nc2ccc(NC(=O)CCC(=O)NCc3ccco3)cc12	–	34.7%
O=C1c2ccccc2CCC12N=NCC2c1ccc(Cl)cc1 (stereo unspecified)	0.562 µM (active)	–
CC(C)c1nc2oc3ccccc3c(=O)c2c(=O)n1-c1ccccc1	–	4.63%
O=c1c2c(-c3cccs3)csc2[nH]c(=S)n1-c1ccccc1	10 µM (active)	–
CCCCn1nc2cc(C(=O)NCc3ccc(C(F)(F)F)cc3C(F)(F)F)ccc2c1OCC	12.6 µM (active)	–
Cc1ccc(SCCNC(=O)c2ccc(C)c(S(=O)(=O)Nc3ccccc3C)c2)cc1	2.51 µM (active)	–
CCOc1ccc(OCc2ccc(C(=O)NCc3cccnc3)o2)cc1	22.4 µM (active)	–
c1csc(CNc2ccnc(-c3ccc4c(c3)OCO4)n2)c1	5.01 µM (active)	–
CCCS(=O)(=O)N1CCCC(C(=O)NCCN2CCC(Cc3ccccc3)CC2)C1 (stereo unspecified)	–	-20.6%
O=C(O)CCC(O)=C1S(=O)(=O)OCCOS1(=O)=O	–	3.76% [at 11.4 µM]
CCOC(=O)C1CCN(c2c(NCc3ccc(C(=O)NCCC(C)C)cc3)c(=O)c2=O)CC1	3.16 µM (active)	–
CC(=NCC(=O)O)c1ccccc1	–	0.942% [at 11.4 µM]
COc1ccc(CCNC(=O)COC(=O)c2cnc(C)cn2)cc1	–	-61.1%
O=C(c1cc(-c2ccco2)on1)N1CCOCC1	–	-29.1%
COc1ccc(/C(C#N)=C/c2c(-c3ccc(Cl)cc3)nc3c(C)cccn23)cc1	3.16 µM (active)	–

Compound	AC50	activity, negative = inhibition
COCCn1c(=S)[nH]c2cc(C(=O)NC(C)C)ccc2c1=O	15.8 µM (active)	–
CCOC(=O)c1[nH]c2cc(OC)c(OC)cc2c1NC(=O)c1nonc1C	–	-17.1%
COCC(=O)O[C@]1(CCN(C)CCCc2nc3ccccc3[nH]2)CCc2cc(F)ccc2[C@@H]1C(C)C	inactive	–
CN(C)c1nc(-c2cccnc2)nc2ccccc12	–	-40.7%
Nc1nnc(SCCOc2cccc(Br)c2)s1	3.98 µM (active)	–
O=c1onc(-c2cccs2)n1Cc1ccccc1	1 µM (active)	–
COc1ccc(Oc2c(C=O)c3ccccc3n2C)cc1	2.82 µM (active)	–
COc1ccc2[nH]cc(CCNc3ccnc(-c4ccoc4)n3)c2c1	0.501 µM (active)	–
O=C(Cn1nc(C(F)F)cc1C(F)F)N/N=C/c1ccc2c(c1)OCO2	1.58 µM (active)	–
O=[N+]([O-])c1ccccc1N/N=C/c1c[nH]c2ccccc12	10 µM (active)	–
CCNc1ncc2nc(-c3ccccc3)c(=O)n(Cc3cccs3)c2n1	–	-10.5%
O=C(N/N=C/c1ccc(O)cc1)c1ccc(COc2cc(Cl)ccc2Cl)o1	4.47 µM (active)	–
Cn1c(Oc2ccccc2)c(C=O)c2ccccc21	4.47 µM (active)	–
Cc1noc(C)c1COc1cccc(C(=O)OCC(=O)N2CC(=O)Nc3ccccc32)c1	3.16 µM (active)	–
O=C1NC(c2cccc([N+](=O)[O-])c2)=CCN1c1ccccc1O	6.31 µM (active)	–
C=CCN1CCc2c(cc(O)c(O)c2Br)[C@H](c2ccccc2)C1	–	-43.7%
CCNc1ncc2nc(C)c(=O)n(Cc3cccs3)c2n1	–	-27.9%
O=C(O)/C=C\C(=O)Nc1ccc2c(c1)-c1ccccc1C2	–	-24.1% [at 11.4 µM]
Clc1ccc(Sc2cc(N3CCOCC3)nc(-c3ccccc3)n2)cc1	3.55 µM (active)	–
COc1ncc2nc(-c3ccc(F)cc3)c(=O)n(C)c2n1	–	-5.58%
CC(=O)N1CCC2(CCCN(C(c3ccccc3)c3ccccc3)C2)CC1	15.8 µM (active)	–
CCOC(=O)c1cnn(-c2nc(-c3cccc(F)c3)cs2)c1C(F)(F)F	2.82 µM (active)	–
COc1ccc(NC(=O)CN2CCN(CC(=O)Nc3ccccc3Cl)CC2)cc1	1.41 µM (active)	–

Compound	AC50	activity, negative = inhibition
CN(C)CN1CSC(=S)N(CN(C)C)C1	3.16 µM (active)	–
CCN(CC)c1ccc2cc(C(C)=O)c(=O)oc2c1	1.58 µM (active)	–
COCCNC(=O)C1CC(c2cccc(OC)c2)=NO1 (stereo unspecified)	–	-24.6%
CC(C)(C)C(=O)[C@H]1[C@H](c2ccccc2)[C@@]2(N=C(c3ccccc3)OC2=O)C2c3ccccc3C=NN21 (stereo partly specified)	1.12 µM (active)	–
C#C[C@@]1(O)CC[C@@H]2[C@@H]3CCC4=C(CCC(=O)C4)[C@H]3CC[C@]21C	0.0631 µM (active)	–
C#C[C@]1(O)CC[C@@H]2[C@H]3CCC4=CCCC[C@@H]4[C@@H]3CC[C@@]21C	3.98 µM (active)	–
O=c1c(-c2cc(F)cc(F)c2)nc2cnc(N3CCOCC3)nc2n1C[C@H]1CCCO1	–	2.14%
COC(=O)C[C@@H]1O[C@H]1[C@H](C)[C@@H](OC)C(C)C	3.98 µM (active)	–
N#Cc1ccc(CN2CCC3(CC2)CCN(C(=O)c2ccncc2)CC3)cc1	–	33.2%
COc1cccc(-c2csc(N3CCN(CC(=O)NNC(=O)c4ccc(Cl)cc4)CC3)n2)c1	1.26 µM (active)	–
C/C(CCN1CCCc2nc(C)c(C)cc21)=N\OC[C@@H](O)COCc1ccco1	–	7.43% [at 11.4 µM]
Cc1ccc(OCC(O)CNC(=O)c2ccccc2C(=O)O)cc1 (stereo unspecified)	20 µM (active)	–
CN1CCCC2(CCN(C(=O)c3cccn3C)CC2)C1	–	-6.51%
CCCCN1CCCC[C@H]1C(=O)Nc1c(C)cccc1C	–	-18.3% [at 25.6 µM]
Cc1ccc(C(=O)N2C3C=CC(C3)C2(C(F)(F)F)C(F)(F)F)cc1 (stereo unspecified)	15.8 µM (active)	–
CC1(C)C2([N+](=O)[O-])CN3CC1([N+](=O)[O-])CN(C2)C31CCCC1	–	3.32%
CCCCN(c1ccccc1)c1ncnc2c1cnn2C	–	-9.3% [at 11.4 µM]
COc1cccc([C@H](O)Cn2cc(-c3cccc(CON=C(C)C)c3)nn2)c1	–	-19.8% [at 11.4 µM]
CC(=O)N1CCC2(CCCN(c3ccccc3)C2)CC1	25.1 µM (active)	–
CC(C)NC(=O)N1CCC2(CC1)CCN(C(=O)c1cccn1C)CC2	–	-18.1%
FC(F)(F)c1ccccc1-c1ccc2ncnc(NC3CC3)c2c1	2 µM (active)	–
CN1CCN(c2ncc3nc(-c4cccc(C#N)c4)c(=O)n(C)c3n2)CC1	–	-41.4%
